# Data taken from PubChem BioAssay (NCATS).
# Where “and” joins values, the source holds several entries; their conditions need not be identical. Equal entries are not always repeated. Values without a mark were called inactive. Inconclusive results are not listed. Calls of active or inactive are those of the source. Unless noted, calls come from the whole dose curve; as a rule, active = well fitted curve in either direction with a large enough effect (not every such curve was filed as active); inconclusive = small, poorly fitted or top-dose-only effect, or another doubt; inactive = flat fitted curve, though single readings scatter.
# Columns and labels:
# [1] = target: Cytochrome P450 1A2 (Homo sapiens) (UniProt P05177); experiment: p450-cyp1a2 (AID 410; calls by dose curve; note: potency is the fitted concentration of half-maximal effect)
# Procedure, shortened: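 O-Demethylation of luciferin 6' methyl ether by human CYP1A2 is monitored as luciferase luminescence. Substrate sits at Km (100uM); enzyme is 20nM. Values are scaled to 57 uM furafylline as maximal inhibition.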
# [2] = target: Glucocorticoid receptor (Homo sapiens) (UniProt P04150); experiment: GR-GFP Redistribution (AID 450;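 active = compounds whose dose series gives a full or clear partial fitted curve of increased nuclear translocation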; note: potency is the fitted concentration of half-maximal effect); conditions: U2OS GR-GFP nuclear translocation, laser cytometry, 2 h
# [3] = target: Glucocorticoid receptor (Homo sapiens) (UniProt P04150); experiment: GR-EFC Redistribution (AID 451; calls by dose curve; note: potency is the fitted concentration of half-maximal effect); conditions: CHO-K1 GR-EFC translocation, beta-gal luminescence, 2 h
# Procedure, shortened: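 CHO-K1 cells stably expressing nuclear-localized β-gal enzyme acceptor and GR fused C-terminally to the enzyme donor fragment; ligand-driven nuclear translocation restores β-gal by complementation. Compounds titrated up to 46 uM final, 2 h at 37 °C; luminescence read.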
# [4] = target: Mitogen-activated protein kinase 10 (Mus musculus) (UniProt Q61831); experiment: JNK3 AlphaScreen Assay (AID 530);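 note: kinase came from lysate of stimulated human HepG2 cells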; note: potency is the fitted concentration of half-maximal effect;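 for activity change, negative = inhibition: signal reports phosphorylation of biotinylated GST-cJun 1-79 at Ser73 with 10 µM ATP; % is set by controls: 0 for no effect and ±100 for the full control effect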
# Procedure, shortened: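 Phosphorylation of biotinylated GST-cJun(1-79) at Ser73 is measured by AlphaScreen proximity luminescence. Enzyme is JNK3 in HepG2 lysates activated with interleukin-1beta and tumor necrosis factor alpha; ATP is 10 uM final.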
# [5] = AP1 Signaling Pathway (AID 357); conditions: ME-180 AP-1-bla reporter, EGF-induced, beta-lactamase ratio, 5 h; at 17.2 µM (top of the series) unless noted;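 note: ME-180 reporter cells stimulated with EGF at its EC50 level; % is set by controls: 0 for no effect and ±100 for the full control effect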
# Procedure, shortened: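 In this screen, ME-180 cells in Opti-MEM with 0.5% dialyzed FBS received EC50 EGF and compound titrations for 5 h. AP-1 reporter beta-lactamase was detected via CCF4 ratio, giving AC50 for positive and negative modulators.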
# [6] = NFAT Signaling Pathway (AID 444); conditions: Jurkat NFAT-bla M1, carbachol, beta-lactamase ratio, 5 h; at 17.2 µM (top of the series) unless noted;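 note: carbachol stimulus at about its EC50 of 1 µM final; % is set by controls: 0 for no effect and ±100 for the full control effect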
# Procedure, shortened: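 Jurkat cells carrying an NFAT-driven β-lactamase reporter and co-transfected muscarinic M1 receptor were treated with compound plus carbachol (1 uM final, an EC50 level) for 5 h at 37 °C. CCF4 loading followed for 1 h at RT; 460/530 nm ratio gave %activity.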
# [7] = Stat Signaling Pathway (AID 446); conditions: ME-180 (cervical carcinoma) SIE beta-lactamase reporter, IL-6 stimulated, 5 h; at 17.2 µM (top of the series) unless noted;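 note: ME-180 cervical cancer cells given 40 pM IL-6 alongside compound; SIE-controlled beta-lactamase reporter measured as 460/530 nm FRET emission ratio; % is set by controls: 0 for no effect and ±100 for the full control effect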
# Procedure, shortened: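 Compound effects on IL-6-induced STAT reporter activity were measured in ME-180 cells. After overnight culture, cells were co-treated with 40 pM IL-6 for 5 hrs before beta-lactamase substrate loading at room temperature.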
# [8] = Cell Viability - HepG2 (AID 433; calls by dose curve;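 note: potency is the fitted concentration of half-maximal effect; potency for ATP loss meaning cytotoxicity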); conditions: qHTS
# Procedure, shortened: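 Cytotoxicity read as ATP loss (CellTiter-Glo luminescence) after 40 hr compound exposure of HepG2, 1500 cells/well, 37 °C. AC50 by Hill equation; 0% set by DMSO, 100% inhibition by 100 uM tamoxifen.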
# [9] = Cell Viability - MRC5 (AID 434; calls by dose curve;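 note: potency is the fitted concentration of half-maximal effect; potency reflects cytotoxicity seen as loss of intracellular ATP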); conditions: MRC5 lung fibroblast viability, qHTS
# Procedure, shortened: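 Decrease in intracellular ATP, quantified by luciferase light output, reflects compound toxicity toward MRC5 cells exposed for 40 hr in complete culture medium. Concentration-response curves, scaled between DMSO and 100 uM tamoxifen, gave AC50 values.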
# [10] = Cell Viability - SK-N-SH (AID 435; calls by dose curve; note: potency is the fitted concentration of half-maximal effect); conditions: SK-N-SH neuroblastoma cell viability qHTS
# Procedure, shortened: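 qHTS cytotoxicity: CellTiter-Glo ATP luminescence after 40 h compound exposure of human neuroblastoma SK-N-SH cells at 37 °C. AC50 derived by Hill-equation fitting, with DMSO as basal and 100 uM tamoxifen as full inhibition.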
# [11] = Cell Viability - N2a (AID 540; active = well fitted curve in the direction sought with a large enough effect; an effect the other way counts as inactive or inconclusive; note: nearly all actives have a fitted effect of over 45% in size; note: potency is the fitted concentration of half-maximal effect;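 for activity change, negative = cytotoxicity: plate controls were DMSO alone for no effect and tamoxifen control for full effect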); conditions: N2a mouse neuroblastoma cell viability; activity change, negative = cytotoxicity: at 92.2 µM (top of the series)
# Procedure, shortened: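 Cytotoxicity was scored as loss of cellular ATP in N2a cells, a mouse neuroblastoma line. Compounds are applied in a qHTS concentration series for 40 hr at 37 °C.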
# [12] = Cell Viability - NIH 3T3 (AID 541; active = well fitted curve in the direction sought with a large enough effect; an effect the other way counts as inactive or inconclusive;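 note: plate controls were DMSO alone for no effect and tamoxifen positive control for full effect; nearly all actives have a fitted effect of over 25% in size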); conditions: NIH 3T3 cell viability, qHTS; activity change, negative = cytotoxicity: at 92.2 µM (top of the series)
# Procedure, shortened: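 Cells seeded at 1000/well, rested 5 hr at 37 °C, then dosed and incubated 40 hr at 37 °C. CellTiter-Glo added, 20 min room temperature, luminescence read. AC50 by Hill fit.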
# [13] = Cell Viability - SH-SY5Y (AID 544; active = well fitted curve in the direction sought with a large enough effect; an effect the other way counts as inactive or inconclusive;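 note: 0% = DMSO alone and -100% = 100 µM tamoxifen; nearly all actives have a fitted effect of over 55% in size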); conditions: SH-SY5Y neuroblastoma cell viability; viability change, negative = cytotoxic: at 92.2 µM (top of the series)
# Procedure, shortened: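 Cells were plated at 1500 per well and allowed 5 hr at 37 °C. Compounds were added across a concentration range and incubated 40 hr at 37 °C. CellTiter-Glo was added for 20 min at room temperature before luminescence reading.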
# [14] = Cell Viability - BJ (AID 421; calls by dose curve;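 note: potency is the fitted concentration of half-maximal effect; cells exposed to compound for 40 hours at 37 °C before readout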); conditions: BJ fibroblast viability, qHTS
# Procedure, shortened: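 Luminescent ATP signal (CellTiter-Glo, 20 min at room temperature) served as the read-out of viable BJ cells after 40 hours of compound treatment. Responses were scaled between DMSO and 100 uM tamoxifen, and AC50 values were obtained by Hill modeling.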
# [15] = Cell Viability - Jurkat (AID 426;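 active = dose-dependent loss of cell ATP signal giving a full or clear fitted curve, ranked by lower potency value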;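 note: potency is the fitted concentration of half-maximal effect; cells exposed to compound for 40 hours at 37 °C before ATP read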); conditions: qHTS
# Procedure, shortened: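 Cells of the human T-cell leukemia line Jurkat (E6-1) are seeded at 5000 per well, treated with compound across a concentration range for 40 hours at 37 °C, then lysed with CellTiter-Glo; luminescence reports ATP.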
# [16] = Cell Viability - Hek293 (AID 427;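 active = compounds whose dose-response curve shows a full or clear partial loss of cell viability, called from curve shape rather than a numeric limit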;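 note: potency is the fitted concentration of half-maximal effect; cells exposed to compound for 40 hours at 37 °C before reading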); conditions: qHTS
# Procedure, shortened: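 Luminescent ATP read-out (CellTiter-Glo, 20 min RT) after 40 hr compound exposure at 37 °C in complete medium. Signal normalized to DMSO (basal) and 100 uM tamoxifen (100% inhibition); concentration-response fitted with the standard Hill equation to give AC50.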
# [17] = Cell Viability - HUV-EC-C (AID 542; active = well fitted curve in the direction sought with a large enough effect; an effect the other way counts as inactive or inconclusive; note: % is set by controls: 0 for no effect and ±100 for the full control effect; nearly all actives have a fitted effect of over 35% in size)
# Procedure, shortened: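 Cells were seeded at 1000 per well and incubated 5 hr at 37 °C before compound addition. After 40 hr at 37 °C, CellTiter-Glo reagent was added for 20 min and luminescence read. AC50 values came from Hill-equation modelling.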
# [18] = Cell Viability - H-4-II-E (AID 543; active = well fitted curve in the direction sought with a large enough effect; an effect the other way counts as inactive or inconclusive; note: % is set by controls: 0 for no effect and ±100 for the full control effect; nearly all actives have a fitted effect of over 35% in size)
# Procedure, shortened: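 Cells seeded at 1500 per well and rested 5 hr; compounds added; 40 hr incubation at 37 °C; CellTiter-Glo added, 20 min at room temperature; luminescence read. Hill-equation fits gave AC50.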
# [19] = Cell Viability - Renal Proximal Tubule (AID 545; active = well fitted curve in the direction sought with a large enough effect; an effect the other way counts as inactive or inconclusive;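 note: 0% = DMSO only and -100% = 100 µM tamoxifen; nearly all actives have a fitted effect of over 40% in size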)
# Procedure, shortened: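 Viability taken as intracellular ATP (CellTiter-Glo luminescence) after 40 hr, 37 °C compound treatment of primary proximal tubule cells from rat kidney, 1000 cells/well; Hill-equation fits of qHTS concentration-response data gave AC50.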
# [20] = Cell Viability - Mesenchymal (AID 546; active = well fitted curve in the direction sought with a large enough effect; an effect the other way counts as inactive or inconclusive;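 note: cells exposed to compound for 40 hours before reading; 0% = DMSO only and -100% = 100 µM tamoxifen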)
# Procedure, shortened: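 In this qHTS cytotoxicity format, glomerulus-derived human mesenchymal kidney cells received compound for 40 hr, then luciferase-based ATP quantitation. Concentration-response data were fitted with the Hill equation.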
# Glucocorticoid receptor (Homo sapiens), sequence (P04150 whole entry, looked up, the tested form may be a part): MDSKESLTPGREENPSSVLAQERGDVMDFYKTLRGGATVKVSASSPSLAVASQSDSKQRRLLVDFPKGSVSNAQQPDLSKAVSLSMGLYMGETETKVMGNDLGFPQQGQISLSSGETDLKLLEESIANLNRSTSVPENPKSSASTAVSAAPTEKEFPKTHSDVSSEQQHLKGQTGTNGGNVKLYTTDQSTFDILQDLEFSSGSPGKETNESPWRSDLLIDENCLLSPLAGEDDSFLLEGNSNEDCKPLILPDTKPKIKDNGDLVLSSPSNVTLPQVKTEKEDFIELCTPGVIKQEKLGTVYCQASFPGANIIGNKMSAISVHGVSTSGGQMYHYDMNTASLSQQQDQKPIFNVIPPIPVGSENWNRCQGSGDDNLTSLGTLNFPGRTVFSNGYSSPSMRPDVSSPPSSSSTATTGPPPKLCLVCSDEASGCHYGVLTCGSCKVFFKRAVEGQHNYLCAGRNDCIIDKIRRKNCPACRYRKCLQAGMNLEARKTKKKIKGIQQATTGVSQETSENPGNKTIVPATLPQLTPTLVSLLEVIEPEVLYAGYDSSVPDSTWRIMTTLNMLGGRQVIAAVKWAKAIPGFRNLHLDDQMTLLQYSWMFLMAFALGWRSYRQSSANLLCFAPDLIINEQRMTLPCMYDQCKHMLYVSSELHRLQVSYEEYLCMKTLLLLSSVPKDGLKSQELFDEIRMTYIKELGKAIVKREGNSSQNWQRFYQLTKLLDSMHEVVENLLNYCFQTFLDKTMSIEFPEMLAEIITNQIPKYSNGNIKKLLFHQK
# Cytochrome P450 1A2 (Homo sapiens), sequence (P05177 whole entry, looked up): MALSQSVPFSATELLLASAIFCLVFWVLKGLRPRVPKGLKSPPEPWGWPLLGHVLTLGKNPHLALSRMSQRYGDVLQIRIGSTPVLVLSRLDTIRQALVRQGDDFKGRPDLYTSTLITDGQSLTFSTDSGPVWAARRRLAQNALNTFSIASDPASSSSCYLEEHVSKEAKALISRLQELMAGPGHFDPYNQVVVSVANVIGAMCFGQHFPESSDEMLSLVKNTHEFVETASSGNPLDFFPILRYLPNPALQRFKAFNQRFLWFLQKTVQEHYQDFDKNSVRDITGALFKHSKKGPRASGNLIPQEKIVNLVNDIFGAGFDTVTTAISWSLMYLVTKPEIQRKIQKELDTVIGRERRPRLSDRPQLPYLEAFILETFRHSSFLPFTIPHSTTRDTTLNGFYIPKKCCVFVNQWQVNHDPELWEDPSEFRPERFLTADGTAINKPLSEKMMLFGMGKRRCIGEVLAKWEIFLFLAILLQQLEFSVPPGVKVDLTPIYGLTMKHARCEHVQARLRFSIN
structure (smiles),measurement,setting,value
O=c1oc2c(O)c(O)cc3c(=O)oc4c(O)c(O)cc1c4c23,Potency,[1],15.8 µM (active)
same,Potency,[2],> 46 µM
same,Potency,[3],> 46 µM
same,Potency,[4],1.26 µM (active)
N[C@@H](C(=O)N[C@@H]1C(=O)N2C(C(=O)O)=C(Cl)CS[C@H]12)c1ccccc1,"activity change, negative = inhibition",[5],0.208%
same,"activity change, negative = inhibition",[6],7.31%
same,"activity, negative = inhibition",[7],1.22%
same,Potency,[2],> 20.6 µM
CCN(CC)CC#CCOC(=O)C(O)(c1ccccc1)C1CCCCC1 (configuration not stated),"activity change, negative = inhibition",[5],-4.6%
same,"activity change, negative = inhibition",[6],-93% (active)
same,"activity, negative = inhibition",[7],0.633%
same,Potency,[2],> 20.6 µM
CC[C@H](NC(C)C)[C@H](O)c1ccc(O)c2[nH]c(=O)ccc12,Potency,[2],> 46 µM
same,Potency,[3],> 46 µM
NS(=O)(=O)c1cc2c(cc1Cl)NC(C(Cl)Cl)NS2(=O)=O (configuration not stated),"activity change, negative = inhibition",[5],12.3%
same,"activity, negative = inhibition",[7],2.72%
O=C(O)c1cn(C2CC2)c2cc(N3CCNCC3)c(F)cc2c1=O,"activity change, negative = inhibition",[5],3.13%
same,"activity change, negative = inhibition",[6],6.31%
same,"activity, negative = inhibition",[7],11.7%
same,Potency,[4],inactive
COc1cc2ncnc(Nc3cccc(Cl)c3)c2cc1OC,"activity change, negative = inhibition",[5],-106% [at 38 µM] (active)
same,"activity change, negative = inhibition",[6],3.52% [at 38 µM]
same,Potency,[2],> 46 µM
same,Potency,[3],> 46 µM
same,Potency,[4],inactive
N=C(N)c1ccc(OCCCCCOc2ccc(C(=N)N)cc2)cc1,Potency,[8],> 92 µM
same,Potency,[9],> 92 µM
same,Potency,[10],> 92 µM
same,"activity, negative = inhibition",[7],15.4%
same,Potency,[2],> 20.6 µM
same,Potency,[3],> 20.6 µM
same,Potency,[4],inactive
same,Potency,[11],15.8 µM (active)
same,"activity change, negative = cytotoxicity",[12],-80.1% (active)
same,Potency,[13],inactive
COc1cc([C@@H]2c3cc4c(cc3[C@H](O)[C@H]3COC(=O)[C@H]23)OCO4)cc(OC)c1OC,"activity change, negative = inhibition",[5],20.7%
same,"activity, negative = inhibition",[7],6.38%
O=C(N[C@H](CO)[C@H](O)c1ccc([N+](=O)[O-])cc1)C(Cl)Cl,Potency,[14],> 92 µM
same,Potency,[15],> 92 µM
same,Potency,[16],> 92 µM
same,Potency,[8],> 92 µM
same,Potency,[9],> 92 µM
same,Potency,[10],> 92 µM
same,Potency,[4],inactive
same,Potency,[11],inactive
same,"activity change, negative = cytotoxicity",[12],-14.2%
same,Potency,[17],inactive
same,Potency,[18],inactive
same,Potency,[13],inactive
same,Potency,[19],inactive
same,Potency,[20],inactive
Nc1nc(F)nc2c1ncn2[C@@H]1O[C@H](CO)[C@@H](O)[C@@H]1O,"activity change, negative = inhibition",[5],-4.13%
same,"activity, negative = inhibition",[7],7.84%
same,Potency,[2],> 20.6 µM
CCC(=O)O[C@]1(C(=O)CCl)[C@@H](C)C[C@H]2[C@@H]3CCC4=CC(=O)C=C[C@]4(C)[C@@]3(F)[C@@H](O)C[C@@]21C,"activity change, negative = inhibition",[5],3.85%
same,"activity change, negative = inhibition",[6],-24.5%
same,"activity, negative = inhibition",[7],-5.77%
same,Potency,[2],< 5.9e-06 µM (active)
Clc1ccccc1CN1CCc2sccc2C1,"activity change, negative = inhibition",[5],-15.6% and -18.3%
same,"activity, negative = inhibition",[7],1.54% and 0.607%
same,Potency,[4],inactive
Nc1[nH]c(=O)ncc1F,"activity change, negative = inhibition",[5],0.602%
same,"activity change, negative = inhibition",[6],0.663%
same,"activity, negative = inhibition",[7],-4.22%
same,Potency,[2],> 20.6 µM
same,Potency,[3],> 20.6 µM
same,Potency,[4],inactive
C1CCC(C(CC2CCCCN2)C2CCCCC2)CC1 (configuration not stated),"activity change, negative = inhibition",[5],22.4%
same,"activity, negative = inhibition",[7],5.25%
same,Potency,[2],> 20.6 µM
CC1=CC(=O)c2ccccc2C1=O,Potency,[1],0.158 µM (active)
same,"activity change, negative = inhibition",[6],-115% (active)
same,Potency,[2],> 20.6 µM
same,Potency,[3],> 20.6 µM
same,Potency,[4],inactive
O=C(O)c1cc(=O)[nH]c(=O)[nH]1,Potency,[14],> 92 µM
same,Potency,[15],> 92 µM
same,Potency,[16],> 92 µM
same,Potency,[8],> 92 µM
same,Potency,[9],> 92 µM
same,Potency,[10],> 92 µM
same,Potency,[4],inactive
same,Potency,[11],inactive
same,"activity change, negative = cytotoxicity",[12],-4.07%
same,Potency,[17],inactive
same,Potency,[18],inactive
same,Potency,[13],inactive
same,Potency,[19],inactive
same,Potency,[20],inactive
CC(C)(Sc1cc(C(C)(C)C)c(O)c(C(C)(C)C)c1)Sc1cc(C(C)(C)C)c(O)c(C(C)(C)C)c1,"activity change, negative = inhibition",[5],1.37%
same,"activity change, negative = inhibition",[6],10.7%
same,"activity, negative = inhibition",[7],5.26%
same,Potency,[2],> 20.6 µM
same,Potency,[3],> 20.6 µM
same,Potency,[4],inactive
Cc1ccc(S(=O)(=O)N[C@@H](Cc2ccccc2)C(=O)CCl)cc1,"activity, negative = inhibition",[7],-65.8% [at 38 µM] (active)
same,Potency,[2],> 46 µM
same,Potency,[3],> 46 µM
same,Potency,[4],inactive
C[C@]12C=CC(=O)C=C1CC[C@@H]1[C@@H]2C(=O)C[C@@]2(C)[C@H]1CC[C@]2(O)C(=O)CO,Potency,[14],> 92 µM
same,Potency,[15],> 92 µM
same,Potency,[16],> 92 µM
same,Potency,[8],> 92 µM
same,Potency,[9],> 92 µM
same,Potency,[10],> 92 µM
same,Potency,[4],inactive
same,Potency,[11],inactive
same,"activity change, negative = cytotoxicity",[12],-17%
same,Potency,[17],inactive
same,Potency,[18],inactive
same,Potency,[13],inactive
same,Potency,[19],inactive
same,Potency,[20],inactive
COc1ccccc1OCC(O)COC(N)=O (configuration not stated),"activity change, negative = inhibition",[5],9.66%
same,"activity change, negative = inhibition",[6],-29.9%
same,"activity, negative = inhibition",[7],6.13%
same,Potency,[2],> 20.6 µM
